From PubChem BioAssay AID488908 (National Center for Advancing Translational Sciences (NCATS), 2010)
Several values for one entry are separate records, joined by “and”; a condition that tells them apart may be missing. Equal values may be shown once. Results filed as inconclusive are left out. Unmarked numbers belong to inactive results. Activity calls are given as the source filed them. Calls follow the shape of the dose curve; as a rule, active = well fitted inhibition curve with a large enough effect; inconclusive = small, poorly fitted or top-dose-only effect; inactive = flat fitted curve, though single readings scatter.

Test: Secondary Assay for lipid storage modulators: Cytotoxcity for probe SAR
Settings: Drosophila S3 cells viability, CellTiter-Glo luminescence, 24 h, with oleic acid added (1 µL, 400 µM); series mostly up to 46.1 µM; activity change, negative = cytotoxicity: at the top concentration
Description: NIH Molecular Libraries Probe Production Centers Network [MLPCN] NIH Chemical Genomics Center [NCGC] MLPCN Grant: 1 R03 MH085686-01 Assay Submitter (PI): Beller, Mathias; Max-Planck-Institut fur Biophysikalische Chemie, Germany. NCGC Assay Overview: Storing lipids as a reservoir for energy or the anabolism of elementary metabolites is a common feature of probably all cells and is conserved from bacteria to humans. The universal cellular lipid storage organelle is the so-called lipid storage droplet (LD). Although ubiquitous, LDs share a simple structure composed of a hydrophobic core that harbors the storage lipids, which is shielded by a droplet-specific phospholipid monolayer to which proteins are attached. The current model of LD biogenesis involves an incorporation of the lipid core into the membrane leaflets of the endoplasmic reticulum (ER) followed by a subsequent budding-like maturation of a LD, which ultimately pinches off. Once released, LD volume can increase by localized lipogenesis or fusion of existing droplet. Storage lipids are re-mobilized enzymatically by lipase activity. Lipase regulation in the adipocyte is heavily studied and involves multiple components including catecholamine signaling, the LD-associated proteins Perilipin and comparative gene identification (CGI-58) and at least two lipases named hormone sensitive lipase (HSL) and adipocyte triglyceride lipase (ATGL). LD regulation outside of the adipocyte is poorly understood and only few components are known. However, there is an urgent need to learn more about ectopic fat depots as mislocalized storage of lipids, for example in the liver or muscle, is an eminent health problem associated with insulin resistance or the metabolic syndrome. We developed a laser-scanning cytometer assay to enable 1,536-well screening and combined the results of the small molecules screen with an RNAi database based on lipid storage. The compound was tested here for cytotoxcity using CellTiter-Glo.
Assay Protocol Summary: Cytotoxcity assay was performed with embryonic Drosophila S3 cells (Bloomington Drosophila Genomics Resource Center [DGRC]). We dispensed 4 uL of cells at 1.25 x 10^6 cells/mL into Greiner solid white 1,536-well plates with a bottle-valve solenoid-based dispenser (Aurora) to obtain 5,000 cells/well. A total of 23 nL of compound solution of different concentrations were transferred to the assay plates using a Kalypsys pin tool equipped with a 1,536-pin array containing 10-nL slotted pins (FP1S10, 0.457-mm diameter, 50.8 mm long; V&P Scientific). One microliter of oleic acid (400 uM) was added, and the plate was lidded with stainless steel rubber gasket lined lids containing pinholes. After 24 hrs of incubation at 24 degrees Celsius and 95% humidity, 4 uL of CellTiter-Glo (Promega) was added to the wells. Luminescence was detected on the Perkin Elmer ViewLux.

Compound	Potency	activity change, negative = cytotoxicity
Cc1cc(NC(=O)Nc2ccc(N(C)C)cc2)c2cc(F)cc(F)c2n1	12.5 µM (active)	
Cc1cc(SCc2sc(-c3ccc(C(F)(F)F)cc3)nc2C)ccc1OCC(=O)O		-12.1%
Cc1sc(NC(=O)Cc2cccs2)nc1-c1ccccc1		-24.1%
Cc1ccc(-c2cnc(SCC(=O)Nc3nc(C)cs3)n2Cc2ccco2)cc1		-11.2%
CCOC(=O)C1CCN(C(=O)C2(NC(=O)Nc3ccccc3Cl)CCCCC2)CC1		-10.2%
COc1ccc(-n2ncc3c2CCCC3NC(=O)c2cnc(C)cn2)cc1 (stereo not given)	15.8 µM (active)	
C[C@@H](NCCCc1cccc(C(F)(F)F)c1)c1cccc2ccccc12	28.1 µM (active)	
O=C(NCCc1ccc2c(c1)OCO2)c1cc2sccc2n1Cc1ccccc1		-17.2%
O=C(NC1CCCc2c1cnn2-c1ccc(F)cc1F)c1cccs1 (stereo not given)	8.88 µM (active)	
O=C(NC1CCCc2c1cnn2-c1ccc(F)cc1F)c1ccccn1 (stereo not given)	9.96 µM (active) and 8.88 µM (active)	
COc1ccc(Cl)cc1NC(=S)N1CCN(c2ccc(F)cc2)CC1		-5.01%
Cc1ccc(C)c(-c2csc(NC(=O)CSc3nnc(Nc4ccc(OC(F)(F)F)cc4)s3)n2)c1		-11.8%
O=C(Cc1cccs1)Nc1nc(-c2ccc3c(c2)CCC3)cs1		-15.7%
CCOc1ccc(CCNC(C)=O)cc1OCC		-2.17%
COc1ccc(Cl)cc1NC(=O)N1CCN(c2ccccn2)CC1		-5.58%
CCOc1ccc(CCNC(=O)c2csc(Br)n2)cc1OCC		-18.6% [at 30.7 µM]
CCOc1ccc(NC(=O)NC2(C(=O)N3CCCCC3)CCCCC2)cc1		-14.5%
O=C(Cc1cccs1)Nc1nc(-c2ccncc2)cs1		-14.5%
O=C(NC1CCCc2c1cnn2-c1ccc(F)cc1F)c1cccc(=O)[nH]1 (stereo not given)	2.81 µM (active)	
CCOC(=O)C1CCN(C(=O)CNC(=O)Nc2ccccc2Cl)CC1		2.28%

Compound	Potency	activity change, negative = cytotoxicity
COc1ccc(Cl)cc1NC(=S)N1CCN(c2cccc(Cl)c2)CC1		-16.8%
O=C(O)CCc1ccc(NCc2cccc(Oc3ccccc3)c2)cc1		-4.63%
O=C(NC1CCCc2c1cnn2-c1ccc(F)cc1F)c1cnon1 (stereo not given)		-12.7%
Cc1ccc(-c2cnc(SCC(=O)Nc3nccs3)n2Cc2ccco2)cc1		-13.1%
COc1ccc(CCNC(=O)c2cc3sc(C)cc3n2C)cc1OC		-27.1%
COc1ccc(NC(=S)N2CCN(c3cccc(Cl)c3)CC2)c(OC)c1		-20.9%
O=C(NCCc1ccc2c(c1)OCO2)c1cc2sccc2[nH]1		-4.89% [at 30.7 µM]
O=C(O)c1cccc(-c2noc(-c3ccccc3F)n2)c1		-10.1%
O=C(NCCc1ccc(O)c(O)c1)c1cc2sccc2n1Cc1ccccc1		-15%
CN(C)Cc1ccc(-c2nc3cccc4c3n2CCNC4=O)cc1		-2.69%
CCOc1ccc(CCNC(=O)C2=C(C)OCCO2)cc1OCC		-6.76%
CCOc1ccc(CCNC(=O)c2cc3sccc3n2Cc2ccc(-n3cncn3)cc2)cc1OCC		-25.9%
CCOc1ccc(CCNC(=O)c2cc3sc(Cl)cc3n2CC)cc1OCC		-22.5%
CC(=O)NCc1ccc(-c2csc(NC(=O)Cc3cccs3)n2)cc1		-19.2%
O=C(NC1CCCc2c1cnn2-c1ccc(F)cc1F)c1cccc(F)c1F (stereo not given)	14.1 µM (active)	
O=C(NC1CCCc2c1cnn2-c1ccc(F)cc1F)C1CCCCC1 (stereo not given)	0.791 µM (active)	
O=C(NC1CCCc2c1cnn2-c1ccc(F)cc1F)c1ccsc1 (stereo not given)	3.97 µM (active)	
Cc1ccc(CC(=O)Nc2nc(-c3cccs3)cs2)cc1		-7.37%
CCOc1ccc(CCNC(=O)c2cnon2)cc1OCC		2.21%
O=C(Nc1cccc2nn(-c3ccc(F)cc3)cc12)c1ccccn1	12.5 µM (active)	
